Source: PubChem BioAssay (The Scripps Research Institute Molecular Screening Center)
hcDAF-12 act = activates DAF-12 receptor from parasite H. contortus; HEK293 hcDAF-12 lit1-tk-luc reporter, luminescence; 0% DMSO, 100% Δ7-dafachronic acid; activation, % at 6.8 µM; 370,000 compounds, 1.4% hits; AID 652067;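 active = activation above the mean of all tested compounds plus 3 SD, cut at about 5.5% in these data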;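 note: 100% = response to 3 µM Δ7-dafachronic acid high control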
hgDAF-12 ag = hgDAF-12 agonism, primary luciferase screen | HEK293 GAL4-hgDAF12 UAS-luciferase reporter, agonist luminescence; normalized to butyrate control | AID 687014 | activation, % at 6.8 µM | 370,000 compounds, 1.8% hits;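 active = activation above a cutoff set at the mean of all screened compounds plus 3 SD, cut at about 10% in these data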;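 note: 0% = DMSO wells and 100% = sodium butyrate wells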
DAX1 inh-1 = NR0B1 (DAX1) inhibition. HEK293 Gal4-DAX1 luciferase reporter, luminescence. inhibition, % at 6.75 µM. 340,000 compounds, 0.99% hits;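 active = inhibition above the mean over all tested compounds plus 3 SD, cut at about 4.2% in these data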;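 note: 0% = DAX1-transfected cells with DMSO and 100% = empty-vector control cells with DMSO; inhibition shows as a rise in luminescence from relieved DAX1 repression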
Target sequence (P51843 207-470 limits assumed): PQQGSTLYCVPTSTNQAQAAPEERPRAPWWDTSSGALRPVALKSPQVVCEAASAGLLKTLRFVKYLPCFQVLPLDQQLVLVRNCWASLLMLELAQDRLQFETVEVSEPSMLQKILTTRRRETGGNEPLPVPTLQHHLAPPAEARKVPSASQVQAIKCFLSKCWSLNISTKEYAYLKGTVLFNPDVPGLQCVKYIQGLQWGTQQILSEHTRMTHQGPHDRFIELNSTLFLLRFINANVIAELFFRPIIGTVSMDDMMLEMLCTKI
ssDAF12 agonist = activates DAF-12 receptor from parasite S. stercoralis. HEK293 ssDAF-12/GRIP1 lit1-tk-luc reporter, luminescence; % of 3 µM dafachronic acid response. activation, % at 6.8 µM. 370,000 compounds, 1% hits;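 active = activation above the mean over all tested compounds plus 3 SD, cut at about 0.9% in these data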;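 note: 0% = DMSO-only wells and 100% = 3 µM delta7-dafachronic acid wells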
DAX1 inh-2 = blocks DAX1 repression of SF-1 activated StAR promoter; HEK293T StAR-luciferase reporter, SF-1/DAX-1 repression relief; 370,000 compounds, 1.1% hits; inhibition, % at 6.8 µM;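 active = inhibition above the mean over all tested compounds plus 3 SD, cut at about 3.6% in these data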;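 note: 0% = DAX-1 cells with DMSO and 100% = cells lacking DAX-1 with DMSO; higher inhibition means more luminescence from relief of DAX-1 repression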
Starred values were filed as active, the others as inactive; · = not tested or not shown. In the library only some 4.1% were active in any assay of this set; here they are far more common.

SMILES	hcDAF-12 act	hgDAF-12 ag	DAX1 inh-1	ssDAF12 agonist	DAX1 inh-2
CC1CC(C)CN(C(=O)c2cccc(N3C(=O)c4ccccc4C3=O)c2)C1 (configuration not stated)	0	-1	0	-1	4.3*
Cc1c(C(C)(C)O)[nH]c2ccc(C(F)(F)F)cc12	-1	2	-1	-1	0
O=C(Nc1ccccc1C(=O)NC1CC1)c1ccccc1F	1	0	0	-1	-3
N#CC1=C(N)Nc2nc3ccccc3n2C1c1ccc(F)cc1 (configuration not stated)	-2	-2	-1	1.3*	-1
CCOC(=O)C1CCN(C(=O)c2ccc(C)o2)CC1	2	1	2	-1	0
C[C@H]1[C@@H](NC(=O)C(c2ccccc2)c2ccccc2)CC[C@@]23CCCN2C(=O)CCC[C@@H]13	-2	0	·	-1	·
O=C(O)c1ccc(N/N=C/c2c[nH]c3ccccc23)cc1	5.8*	0	-5	0	0
CCC(C)c1ccc(S(=O)(=O)N2CCN(C(=O)CN3C(=O)NC(C)(C4CC4)C3=O)CC2)cc1 (configuration not stated)	0	-2	1	-1	1
NC(=O)c1ccccc1NC(=O)/C=C/c1ccccc1	2	11*	0	0	3
COc1ccc(NC(=O)Cn2c(CCC(=O)O)ccc2-c2ccccc2)cc1	-1	1	0	0	0
COCc1cc(C)nc2sc(C(=O)Nc3cccc(OC)c3)c(N)c12	6	10*	4.9*	0	1
C#CCN1CC(N(C)CCOC(=O)c2ccc(OC)c(OC)c2)CS1(=O)=O (configuration not stated)	-2	2	·	-1	-1
COc1ccc(N=Cc2ccccc2O)cc1	3	2	1	0	0
COc1cc(C(=O)Nc2ccc(S(=O)(=O)Nc3cc(C)nc(C)n3)cc2)cc(OC)c1OC	0	-2	6.4*	-1	1
COc1ccc(/C=C2\SC(=O)N(CC(=O)N(C)C3CCS(=O)(=O)C3)C2=O)cc1 (configuration not stated)	2	2	1	1.0*	1
COc1ccc(NC(=O)O/N=C/c2ccccc2)cc1	2	11*	3	-1	1
NNC(=O)c1nc[nH]c1C(=O)Nc1ccccn1	1	6	4.3*	0	0
CC(=O)Nc1ccc(C(=O)N/N=C/c2ccccc2OCc2ccccc2)cc1	-1	7	4.3*	-1	0
Cc1nn(C2CCS(=O)(=O)C2)c(Cl)c1/C=C/C(=O)OCC(N)=O (configuration not stated)	-2	2	1	-2	1
Cc1ccccc1C(=O)Oc1ccc2ccc(O)cc2c1	2	10*	4.7*	-1	1
CCOc1cc(/C=C2/SC(=S)N(CC(=O)O)C2=O)ccc1OC(=O)c1cccs1	0	-4	5.2*	-1	-1
CCCCCCC(=O)n1ccc2ccc(-c3ccc4ccn(Cc5ccc(OC)cc5)c4c3)cc21	-2	2	·	-1	-1
Nc1[nH]c(C(=O)c2ccccc2)c(-c2ccc(Cl)cc2Cl)c1C(=O)NCCC1=CCCCC1	0	0	·	-2	·
Cc1onc(NC(=O)c2ccc(Cl)cc2Cl)c1Br	1	11*	-1	-1	2
O=c1[nH][nH]cc1C=Nc1ccc(Cl)cc1Cl	0	-1	1	1.6*	0
SMILES	hcDAF-12 act	hgDAF-12 ag	DAX1 inh-1	ssDAF12 agonist	DAX1 inh-2
c1ccc(SCCN2CCc3ccccc3C2)cc1	0	5	-1	0	1
Cc1ccc(S(=O)(=O)NC2=C(N3CCN(Cc4ccccc4)CC3)C(=O)c3ccccc3C2=O)cc1	0	1	5.3*	-1	1
O=C(Nc1ccc2nc3ccccc3nc2c1)c1ccc(Br)cc1	-2	0	-1	-2	0
CC1CCN(C(=O)Cn2nnc(-c3cccs3)n2)CC1	3	8	6.0*	0	3.6*
O=C(CSc1ccc(-c2ccccn2)nn1)c1ccc(F)cc1	0	5	0	-2	1
Cc1ccc(CNC(=O)OC(C)(C)C)c(/C=C/S(=O)(=O)NCCc2ccccc2)c1	-5	-3	·	-2	-2
CN1CCCN(C(=O)C2CCN(c3ncnc4c3sc3cccc(F)c34)CC2)CC1	1	4	·	0	-1
N#Cc1cccn1-c1nccc(-c2cccs2)n1	3	8	1	1.7*	0
O=C(NCC(=O)N1CCN(C(=O)c2ccco2)CC1)c1ccccc1	-1	0	0	1.0*	2
Cc1ccc(SCC(=O)NC2CCS(=O)(=O)C2)cc1C (configuration not stated)	0	1	0	0	1
CCOc1ccc(NC(=O)Nc2ccc3nsnc3c2)cc1	1	8	0	-1	0
COC(=O)CSc1nnc(-c2cccs2)o1	-1	3	·	-1	0
Cc1c(C(=O)N2CCC[C@H]2C(N)=O)oc2c(F)cccc12	0	1	6.0*	-1	0
CCCCN1CCC(COC(=O)c2cc(Cl)c(N)c3c2OCCO3)CC1	-2	4	2	-1	4.5*
Cc1ccccc1NC(=O)NCCCN1CCCC1=O	0	-1	0	-1	2
CCCC1CCC2(CCCN2CCOC(=O)Nc2ccc(Br)cc2)CC1 (configuration not stated)	2	2	·	-1	·
c1ccc(NN=C2c3ccccc3-c3ccccc32)cc1	5.7*	2	0	1	0
O=C(Nc1nc2ncccn2c1-c1ccc(F)c(F)c1)C1CC1	-1	4	·	-1	0
COc1ccc(CC(=O)OCC(=O)Nc2ccc(C(=O)Nc3ccc(OC)cc3)cc2)cc1	-2	-1	4.2*	-1	0
Cc1ccc(CNC(=O)c2cc3c(=O)n(C)c4ccccc4c3n2C)cc1	1	0	5.6*	-1	0
CC(C)C(=O)Nc1ccc(Nc2ccccc2)cc1	-2	9	-1	-1	0
O=C1NC(c2cccc([N+](=O)[O-])c2)=CCN1c1ccccc1O	1	4	1	2.3*	0
C=CCOC(=O)N[C@H](c1ccc2ccccc2c1)[C@H](C)/C=C/CC(=O)OC	0	1	·	-2	0
Clc1ccccc1CNCC1CCCO1 (configuration not stated)	1	2	5.9*	0	-1
CCOC(=O)c1ccc(-n2cnc(-c3ccc([N+](=O)[O-])cc3)c2)cc1	1	-1	·	0	-1
